# Results as given in PubChem BioAssay (NCI).
# Several values for one entry are separate records, joined by “and”; a condition that tells them apart may be missing. Equal values may be shown once. About 79,000 compounds went through this panel and 15% of them were active in at least one assay; those are over-represented in the sample as a whole. A number with no mark means an inactive call. Activity calls are given as the source filed them. Rule as the data show it: active = growth inhibition above about 70%; inactive = the rest.
# What was measured:
# [1] = NCI Yeast Anticancer Drug Screen. Data for the rad50 strain (AID 155);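 also: 0% = growth of vehicle-only cultures of the same strain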; settings: S. cerevisiae rad50 strain growth inhibition, hits give high values; at 50.0 µM unless noted
# Procedure, shortened: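 DNA repair mutant yeast, compound exposure, growth read-out; inhibition is taken relative to vehicle.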
# [2] = NCI Yeast Anticancer Drug Screen. Data for the mec2-1 strain (AID 157); settings: S. cerevisiae mec2-1 strain, hits give high values; at 50.0 µM unless noted
# Procedure, shortened: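 Test agents were screened against the mec2-1 yeast strain, with defined DNA repair or cell cycle alteration. Growth was scored as inhibition against vehicle-only controls.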
# [3] = NCI Yeast Anticancer Drug Screen. Data for the sgs1 mgt1 strain (AID 161);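 also: 0% = growth of cultures given vehicle only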; settings: S. cerevisiae sgs1 mgt1 strain, hits give high values; at 50.0 µM unless noted
# Procedure, shortened: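 Mutant yeast exposed to compound; growth scored against vehicle-only wells.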
# [4] = NCI Yeast Anticancer Drug Screen. Data for the cln2 rad14 strain (AID 165);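 also: 0% = growth equal to vehicle treated cultures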; settings: S. cerevisiae cln2 rad14 strain, hits give high values; at 50.0 µM unless noted
# Procedure, shortened: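 Growth of compound-exposed yeast (cln2 rad14 genotype) measured and expressed as inhibition relative to vehicle.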
# [5] = NCI Yeast Anticancer Drug Screen. Data for the bub3 strain (AID 167); settings: S. cerevisiae bub3 mutant strain, hits give high values; at 50.0 µM unless noted
# Procedure, shortened: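 In this screen, a yeast mutant lacking normal mitotic checkpoint function is challenged with compound. Relative growth versus vehicle gives the inhibition value.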
# [6] = NCI Yeast Anticancer Drug Screen. Data for the mlh1 rad18 strain (AID 175); settings: S. cerevisiae mlh1 rad18 strain growth inhibition, hits give high values; at 50.0 µM unless noted
# Procedure, shortened: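 In this whole-cell yeast screen, a strain with altered DNA damage repair is challenged with compound, and its growth is measured against matched vehicle-treated controls.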
SMILES,growth inhibition [1],growth inhibition [2],growth inhibition [3],growth inhibition [4],growth inhibition [5],growth inhibition [6]
COc1c2c(c(OC)c3ccccc13)C(=O)C1=C(CC=CC1)C2=O,4%,18.4%,-8.6%,-10.1%,14.6%,40.1%
CCC(C)C(NC(=O)C1CSC(C)(C)N1C=O)C(=O)OC1CCCCC1 (stereo not given),38.9%,-13.2%,19.1%,-13.2%,-4.9%,9.55%
O=C1N=C2Sc3ccc4ccccc4c3N2C1=O,21.2%,2.55%,24.1%,20.4%,5.5%,11.2%
Cc1cccc(C(=O)OCC2CCCO2)c1 (stereo not given),-0.2%,11.7%,8.15%,-22.6%,8.8%,-3.4%
COc1ccc(C=C(C(=O)O)C(=O)O)cc1,30.1%,-11.6%,-8.15%,17.8%,22%,29.6%
NC1=NCC(CN2CCCCC2)O1 (stereo not given),7.1%,1.8%,-4.05%,-2.4%,-8.3%,5.9%
Cc1c(C)c(C)c(CCc2c(C)c(C)c(C)c(C)c2C)c(C)c1C,-16.8%,-1.25%,-0.9%,-16.5%,-4.15%,-12.3%
CC(=O)OC1c2ccccc2CCCCCCC12OCCO2 (stereo not given),-25.1%,-36.4%,-53.2%,1.8%,-36.3%,-7.25%
CCOc1ccc(NC(N)=O)cc1,-44.5%,-9.85%,-14.5%,-3.7%,-2.55%,15.2%
Cc1ccc2nc(Sc3c([N+](=O)[O-])ncn3C)[nH]c2c1,-16.1%,-16.4%,-18.2%,5.75%,-20.7%,-25.4%
CCc1ccc2c(c1)C(O)(C#Cc1ccccc1)c1cc(CC)ccc1C2(O)C#Cc1ccccc1 (stereo not given),37.5%,25.2%,45.5%,22.9%,-4.8%,32.7%
O=C(O)c1ccccc1C(=O)Nc1ccc(S(=O)(=O)Nc2nccs2)cc1,-22.6% and -6.05%,-15.9% and 9.8%,-17.1% and 19.8%,-4.7% and -20%,-2.35% and -4.15%,-18.5% and 25.6%
CCCCOC(=O)NC(Nc1ccc(S(N)(=O)=O)cc1)(C(F)(F)F)C(F)(F)F,5.95%,7.9%,2.95%,-1.4%,12.1%,18.3%
OCCNc1ncnc2c1ncn2C1OC(CO)C(O)C1O (stereo not given),6.3%,5.25%,-12.3%,-23.9%,-20%,22%
Nc1ccccc1[N+](=O)[O-],-14.4%,-3.45%,-14.7%,-15.7%,1.5%,-1.55%
Cc1sc2nc3n(c(=O)c2c1C)N=CN(c1ccc(Cl)cc1)C3,5.5%,5.1%,7.8%,-3.15%,0.05%,-45.2%
O=C(Nc1ccc(Cl)cc1)NC1OC(=O)C(Cl)=C1Cl (stereo not given),23.4%,9.3%,8.55%,-17.9%,3.5%,23.1%
O=c1[nH]c(=O)n(C2CC(O)C(CO)O2)cc1OCCCc1ccccc1 (stereo not given),-27.8%,0.75%,12.2%,13.8%,-0.5%,-3.2%
Cc1cccc(C)c1NS(=O)(=O)c1ccc(Cl)cc1,91.8% (active),84.4% (active),68.7%,91.7% (active),94% (active),90.4% (active)
CC(=O)OC(C#N)c1ccco1 (stereo not given),-11.4%,-49.1%,-25.2%,5.8%,-38.2%,-7.85%

SMILES,growth inhibition [1],growth inhibition [2],growth inhibition [3],growth inhibition [4],growth inhibition [5],growth inhibition [6]
O=c1c2cc(O)ccc2n2nnc3ccc(NCCNCCO)c1c32,-18.4% and -10.8%,-16.3% and -12.1%,-35.1% and -8.7%,18.1% and 16.9%,8.3% and 1%,-4.7% and 3.1%
CC(=O)CC(=O)c1ccc(C(=O)CC(C)=O)cc1.[Fe],-8.1%,-2.35%,-8.3%,11.7%,14.4%,2.15%
CCOC(=O)CCC(Br)(Br)Br,10%,16%,1.7%,12.8%,4.6%,10.2%
CCN(CCO)c1cccc(C)c1,-12.2%,-19.1%,-12.5%,1.6%,-17.4%,-7.2%
CSc1nc(C)cc(Nc2ccc(O)c(CN3CCCCC3)c2)n1,19.4%,-20.3%,-27.3%,10.4%,-32.6%,2.6%
CC(=O)C12C[C@](C#N)(N3CCCCCC3)C1C=Cc1ccccc12 (stereo not given in full),-56%,-29.6%,-46.1%,-51.5%,-21.5%,-56.4%
O=[N+]([O-])c1ccc[nH]c1=S,-5.15%,-15.8%,-20.4%,-7.35%,23%,-35.6%
CN(C)C(=O)C(c1ccccc1)C(c1ccccc1)N(C)C=O (stereo not given),-3.5%,-2.2%,0.2%,-3.3%,-8.3%,25.1%
O=C(NC(NC(=O)c1ccccc1)c1ccccc1)c1ccccc1,2.1%,-9.2%,1.25%,-55.2%,8.55%,-0.9%
CCCCN(C#N)CCCC,3%,1.75%,27.6%,-97.3%,-16.1%,-32%
CCCCCCCCCCCC(=O)OC(COCCC(C)C)COCCC(C)C,-2.9%,-5.05%,-3.15%,-12.1%,-11.9%,12.1%
CC(C)COC(c1ccc2c(c1)OCO2)C(C)Br (stereo not given),34.5%,39.5%,22.4%,0.3%,48.5%,58.5%
c1nc2c([nH]1)CCNC2c1ccc(C2NCCc3[nH]cnc32)cc1 (stereo not given),1.65%,-1.65%,1.3%,-38.9%,-14.1%,-2.95%
C[n+]1ccc(/C=N/O)cc1,-5.05%,-22.4%,-0.45%,2.95%,8.45%,-11.2%
COC(=O)CSSC(C)C,-29.2%,-15.3%,-22.1%,5.1%,6.4%,-59.1%
O=CC(NC(=O)N(CCCl)N=O)C(O)C(O)C(O)CO (stereo not given),-8%,-2.3%,2.15%,-1.7%,-4.95%,5.75%
CC(=O)Oc1ccc2c(c1)CCC2,9.85%,12.8%,1.4%,8.25%,15.1%,0.1%
Cc1ccc(S(=O)(=O)N2CCCSCC2)cc1,-11.6%,-6.7%,-17.5%,-6.95%,-11.6%,-16.1%
O=c1cc2ccc(Cl)cc2n[nH]1,8.1%,2.7%,2.05%,-33.4%,-14.3%,4.5%
N/N=C1\C(=O)N(c2ccc(Cl)c(Cl)c2)C(=O)C1C(=O)Nc1ccc(Cl)c(Cl)c1 (stereo not given),-7.35%,-19.4%,-20.6%,-16.4%,-29.6%,-31.1%
